HT1080NT lethal – kills 2HG-producing HT-1080-NT fibrosarcoma cells; HT-1080-NT fibrosarcoma viability, CellTiter-Glo ATP luminescence, 48 h; Potency, µM (titrated, usually from 46.1 µM), inactives show at the highest dose activity, negative = less viability, usual class: cytotoxic; actives 1.6% (n = 360,000);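 note: NT is the 2HG producing partner of a matched IDH1 knockdown line; 0% = DMSO-treated cells and -100% = media-only wells without cells; nearly all actives have a fitted effect of over 55% in size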
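Read-out is CellTiter-Glo luminescence after 10 minutes at room temperature, following 48 hours' compound treatment of HT-1080-NT cells (750 cells/well, RPMI, 5% FBS, 37 degrees C).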
HT1080 IDH1KD tx – toxicity to HT-1080 IDH1 knockdown cells (counter line); HT-1080 IDH1 knockdown viability, ATP luminescence, 48 h; Potency, µM (top dose mostly 46.1 µM), for inactives: top-dose activity, negative = toxicity, usual class: cytotoxic; AID 686971; actives 2% (n = 360,000);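 note: 0% = DMSO wells and -100% = cell-free medium wells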
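Using the IDH1-knockdown HT-1080 line run in the same batch and compound series as the NT line, viability after 48 h at 37 °C was determined by CellTiter-Glo luminescence and expressed as % activity.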
S2 tox – reduces viability in counter-screen for ATXN expression inhibitors. Potency, µM (titrated, usually from 56.7 µM), most hits filed as cytotoxic. S2 cells (HEK-293 line with an ATXN2-luciferase reporter) viability, CellTiter-Fluor protease fluorescence, 24 h. actives 0.49% (n = 400,000); note: nearly all actives have a fitted effect of over 40% in size
ATXN2 expr inh – reduces ATXN2 reporter expression in HEK-293 cells. HEK-293 ATXN2-luciferase reporter, luminescence, 24 h. Potency, µM (series often up to 57 µM), for inactives: at the highest dose activity change, negative = inhibition, hits mostly inhibitors. actives 0.72% (n = 360,000); note: % is set by controls: 0 for no effect and ±100 for the full control effect; nearly all actives have a fitted effect of over 55% in size
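ATXN2-luciferase reporter cells (luciferase flanked by upstream and downstream ATXN2 gene portions) were treated 24 h at 37 °C with compounds at up to 57 uM. SteadyGlo luminescence gave expression; GF-AFC fluorescence gave viability.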
KB-V1 cytotox – KB-V1 MDR subline cytotoxicity; KB-V1 MDR cells viability, CellTiter-Glo, 72 h; Potency, µM (series often up to 46.1 µM), actives largely listed as cytotoxic; actives 3.4% (n = 400,000); note: % is set by controls: 0 for no effect and ±100 for the full control effect; nearly all actives have a fitted effect of over 60% in size
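KB-V1, DMEM (no phenol red) + 10% FBS; cpd pin-transferred, titration series; 72 h, 37 degrees C; CellTiter-Glo, luminescence. Data normalized, curve-fit.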
KB-3-1 tox – kills parental KB-3-1 adenocarcinoma cells; Potency, µM (doses to about 46.1 µM), usual class: cytotoxic; KB-3-1 viability, CellTiter-Glo ATP luminescence, 72 h; actives 1.4% (n = 400,000); note: % is set by controls: 0 for no effect and ±100 for the full control effect; nearly all actives have a fitted effect of over 60% in size
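Cytotoxicity in the drug-sensitive parental line KB-3-1 was scored as loss of CellTiter-Glo luminescence following 72 h incubation with compound. Values come from curve fitting of normalized concentration-response data.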
The depositor's hits bear a star. Hits are enriched below; roughly 6.2% of the tested compounds scored in any of these assays. Calls come from the whole dose curve; as a rule, active = well fitted curve in the direction sought with a large enough effect; inconclusive = small, poorly fitted or top-dose-only effect, or another doubt; inactive = no such curve, though single readings can be large; an effect the other way counts as inactive or inconclusive. Potency is the fitted concentration of half-maximal effect.

What do the screens show for `COc1ccc(NC(=O)C2(C)Cc3c(-c4ccccc4)ccnc3O2)cc1OC` (stereo not drawn)?
HT1080NT lethal: -1%; HT1080 IDH1KD tx: -21%; S2 tox: inactive; ATXN2 expr inh: -11%; KB-V1 cytotox: inconclusive; KB-3-1 tox: inactive

How did O=C(Oc1cccc(OC(=O)c2ccco2)c1)c1ccco1 do in these assays?
HT1080NT lethal: -5%; HT1080 IDH1KD tx: 0%; S2 tox: inactive; KB-V1 cytotox: inactive; KB-3-1 tox: inactive

Results for CN(CCOc1ccccc1)S(=O)(=O)c1ccccc1C#N ?
HT1080NT lethal: -2%; HT1080 IDH1KD tx: 0%; S2 tox: inactive; KB-V1 cytotox: inactive; KB-3-1 tox: inactive

How did CCN1C(=O)C2(c3ccccc31)c1c(oc3ccc(C)cc3c1=O)C(=O)N2CCCOC(C)C (stereo not drawn) do in these assays?
S2 tox: inactive; ATXN2 expr inh: 9%; KB-V1 cytotox: inactive; KB-3-1 tox: inactive

How did C/C(CCc1ccc2c(c1)OCO2)=N\NC(=S)NC(C)C do in these assays?
HT1080NT lethal: -4%; HT1080 IDH1KD tx: 1%; S2 tox: 7.1µM*; ATXN2 expr inh: 7.9µM*; KB-V1 cytotox: inactive; KB-3-1 tox: inactive

How did COc1cc(-c2coc3c(C(=O)NCc4cccc(Cl)c4)cccc23)ccc1O do in these assays?
HT1080NT lethal: inconclusive; HT1080 IDH1KD tx: 23µM*; S2 tox: inconclusive; ATXN2 expr inh: inconclusive; KB-V1 cytotox: inconclusive; KB-3-1 tox: inactive

Results for O=S(=O)(c1cccc2ccccc12)N1CCCCC1 ?
HT1080NT lethal: 4%; HT1080 IDH1KD tx: -1%; S2 tox: inactive; ATXN2 expr inh: -6%; KB-V1 cytotox: inactive; KB-3-1 tox: inactive

How did O=S(=O)(/C(=C/c1ccc(C(F)(F)F)cc1)c1nc2ccccc2[nH]1)c1ccccc1 do in these assays?
HT1080NT lethal: 2.6µM*; HT1080 IDH1KD tx: 4.6µM*; S2 tox: 27µM*; ATXN2 expr inh: inconclusive; KB-V1 cytotox: inactive; KB-3-1 tox: 5.2µM*

What do the screens show for `O=C(Nc1ccc(Cn2cccn2)cc1)c1ccc(COc2cccc(Br)c2)cc1`?
HT1080NT lethal: -15%; HT1080 IDH1KD tx: inconclusive; S2 tox: inconclusive; ATXN2 expr inh: -37%; KB-V1 cytotox: 9.2µM*; KB-3-1 tox: 0.73µM*

What do the screens show for `O=C(/C=C/NNC(=O)c1ccccc1)c1ccc([N+](=O)[O-])cc1`?
HT1080NT lethal: inconclusive; HT1080 IDH1KD tx: inconclusive; S2 tox: inconclusive; ATXN2 expr inh: 7.5µM*; KB-V1 cytotox: inconclusive; KB-3-1 tox: inactive

What do the screens show for `COc1ccc(-c2c(C)nc(N)nc2-c2ccc(OCc3ccc(C)cc3)cc2O)cc1OC`?
HT1080NT lethal: -5%; HT1080 IDH1KD tx: -14%; S2 tox: inactive; ATXN2 expr inh: -4%; KB-V1 cytotox: 2.3µM*; KB-3-1 tox: inactive

Results for COc1ccc(CCNc2oc(COc3ccccc3)nc2C#N)cc1 ?
HT1080NT lethal: 1%; HT1080 IDH1KD tx: 0%; S2 tox: inactive; ATXN2 expr inh: 4%; KB-V1 cytotox: 16µM*; KB-3-1 tox: inactive

Results for CC1CCc2nc(-c3cc4c(ccc5ccccc54)oc3=O)sc2C1 (stereo not drawn) ?
KB-V1 cytotox: inactive; KB-3-1 tox: inactive

How did COC1=C(N)C(=O)c2nc(-c3nc(C(=O)O)c(C)c(-c4ccc(OC)c(OC)c4O)c3N)ccc2C1=O do in these assays?
HT1080NT lethal: 0.0092µM*; HT1080 IDH1KD tx: 0.0082µM*; S2 tox: 2.2µM*; ATXN2 expr inh: -92%; KB-V1 cytotox: 0.21µM*; KB-3-1 tox: 0.15µM*

What do the screens show for `CCCCCc1nc2c(c3c1CCCC3)CCCC2`?
HT1080NT lethal: 16%; HT1080 IDH1KD tx: 2%; S2 tox: inactive; ATXN2 expr inh: -29%; KB-V1 cytotox: inconclusive; KB-3-1 tox: inconclusive
